Columns and labels:
Assay in all cases: log2 ratio of Biotin-Ahx-Ub-VS probe labelling (fragment/DMSO); higher = less target engagement (more negative = stronger competition), active = hit call of the paper (q ≤ 0.05, log2 ratio ≤ -1)
Details in all cases: compound concentration: 200 uM; treatment time: 3 h
USP9X = USP9X (UniProt Q93008)
In short: (§1)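 Fragment (200 µM) or vehicle was incubated for 3 h with triplicate HEK293T lysate samples of 495 µg, which were then treated with Biotin-Ahx-Ub-VS at 0.5 µM final for 1 h. Labelled DUBs were enriched on NeutrAvidin, digested with LysC and trypsin, and analysed by diaPASEF LC-MS/MS. Values are average log2 fragment/vehicle ratios from an unpaired t-test on global-median-normalised Spectronaut label-free quantities, using proteins with ≥2 unique peptides.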

UniProt O00487 = biological target: UniProt O00487
In short: as §1

UniProt O00507 = biological target: UniProt O00507
In short: as §1

UniProt P51784 = biological target: UniProt P51784
In short: as §1

UniProt Q5T2D3 = biological target: T1, UniProt Q5T2D3
T1 sequence (whole entry): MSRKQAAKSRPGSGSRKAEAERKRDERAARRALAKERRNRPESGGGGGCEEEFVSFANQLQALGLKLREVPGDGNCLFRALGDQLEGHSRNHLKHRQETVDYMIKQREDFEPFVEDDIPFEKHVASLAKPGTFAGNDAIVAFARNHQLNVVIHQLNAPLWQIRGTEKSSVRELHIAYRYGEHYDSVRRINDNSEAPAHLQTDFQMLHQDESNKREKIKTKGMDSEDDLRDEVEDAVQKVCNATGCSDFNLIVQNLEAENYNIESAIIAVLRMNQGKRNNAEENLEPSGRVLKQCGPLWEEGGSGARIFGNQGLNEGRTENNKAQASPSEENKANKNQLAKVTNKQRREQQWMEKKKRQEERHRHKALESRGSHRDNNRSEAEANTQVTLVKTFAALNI
In short: as §1

UniProt Q8TE49 = biological target: T2, UniProt Q8TE49
T2 sequence (whole entry): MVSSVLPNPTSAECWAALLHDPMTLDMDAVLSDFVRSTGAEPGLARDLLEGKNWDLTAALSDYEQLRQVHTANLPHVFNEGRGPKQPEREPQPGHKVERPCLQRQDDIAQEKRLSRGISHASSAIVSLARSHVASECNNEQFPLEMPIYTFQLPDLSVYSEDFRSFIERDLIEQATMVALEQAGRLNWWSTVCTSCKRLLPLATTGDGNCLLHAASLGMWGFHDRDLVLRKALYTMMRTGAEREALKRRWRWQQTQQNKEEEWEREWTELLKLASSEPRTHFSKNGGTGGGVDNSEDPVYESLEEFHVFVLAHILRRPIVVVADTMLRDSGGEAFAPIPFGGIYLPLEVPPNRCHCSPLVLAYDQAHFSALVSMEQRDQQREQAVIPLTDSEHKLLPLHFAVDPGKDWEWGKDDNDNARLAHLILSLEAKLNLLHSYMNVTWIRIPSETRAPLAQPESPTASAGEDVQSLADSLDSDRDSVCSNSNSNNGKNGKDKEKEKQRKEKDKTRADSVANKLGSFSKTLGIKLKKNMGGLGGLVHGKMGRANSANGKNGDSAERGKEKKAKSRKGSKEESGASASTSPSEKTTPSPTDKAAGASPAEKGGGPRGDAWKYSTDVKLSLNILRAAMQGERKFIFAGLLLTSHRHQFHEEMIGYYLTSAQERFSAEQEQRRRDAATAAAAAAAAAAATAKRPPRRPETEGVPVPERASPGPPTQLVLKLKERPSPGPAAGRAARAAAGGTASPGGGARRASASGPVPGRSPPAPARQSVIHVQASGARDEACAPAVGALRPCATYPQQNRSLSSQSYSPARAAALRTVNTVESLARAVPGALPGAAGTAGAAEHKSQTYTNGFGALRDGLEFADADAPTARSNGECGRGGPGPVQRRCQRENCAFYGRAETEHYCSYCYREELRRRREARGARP
In short: as §1

UniProt Q9P2H5 = biological target: T3, UniProt Q9P2H5
T3 sequence (whole entry): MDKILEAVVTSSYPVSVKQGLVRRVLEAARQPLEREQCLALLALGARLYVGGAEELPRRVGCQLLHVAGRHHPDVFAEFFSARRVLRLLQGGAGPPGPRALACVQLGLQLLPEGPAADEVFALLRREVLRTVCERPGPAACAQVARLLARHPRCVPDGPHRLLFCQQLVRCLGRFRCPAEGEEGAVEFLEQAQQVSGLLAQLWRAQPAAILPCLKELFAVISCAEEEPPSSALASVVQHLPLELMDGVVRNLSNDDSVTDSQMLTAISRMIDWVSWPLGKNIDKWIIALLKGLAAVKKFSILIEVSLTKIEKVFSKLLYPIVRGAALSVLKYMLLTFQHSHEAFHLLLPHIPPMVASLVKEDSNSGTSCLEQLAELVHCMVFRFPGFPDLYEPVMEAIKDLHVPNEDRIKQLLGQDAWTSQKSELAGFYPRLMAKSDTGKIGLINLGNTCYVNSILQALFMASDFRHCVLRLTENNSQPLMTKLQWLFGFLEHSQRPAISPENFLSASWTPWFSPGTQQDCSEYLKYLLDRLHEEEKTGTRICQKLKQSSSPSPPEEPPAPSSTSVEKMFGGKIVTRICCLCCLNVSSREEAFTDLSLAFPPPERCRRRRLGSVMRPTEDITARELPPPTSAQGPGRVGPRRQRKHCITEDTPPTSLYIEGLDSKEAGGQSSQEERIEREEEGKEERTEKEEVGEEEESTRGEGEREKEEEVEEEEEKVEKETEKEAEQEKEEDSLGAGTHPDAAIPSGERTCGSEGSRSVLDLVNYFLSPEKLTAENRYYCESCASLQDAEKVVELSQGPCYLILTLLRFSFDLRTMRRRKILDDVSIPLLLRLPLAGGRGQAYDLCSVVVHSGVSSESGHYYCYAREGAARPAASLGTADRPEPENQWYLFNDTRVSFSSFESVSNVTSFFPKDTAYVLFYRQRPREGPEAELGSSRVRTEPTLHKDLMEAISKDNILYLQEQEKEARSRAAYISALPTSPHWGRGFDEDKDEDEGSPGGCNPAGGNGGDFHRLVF
In short: as §1

UniProt Q9UGI0 = biological target: T4, UniProt Q9UGI0
T4 sequence (whole entry): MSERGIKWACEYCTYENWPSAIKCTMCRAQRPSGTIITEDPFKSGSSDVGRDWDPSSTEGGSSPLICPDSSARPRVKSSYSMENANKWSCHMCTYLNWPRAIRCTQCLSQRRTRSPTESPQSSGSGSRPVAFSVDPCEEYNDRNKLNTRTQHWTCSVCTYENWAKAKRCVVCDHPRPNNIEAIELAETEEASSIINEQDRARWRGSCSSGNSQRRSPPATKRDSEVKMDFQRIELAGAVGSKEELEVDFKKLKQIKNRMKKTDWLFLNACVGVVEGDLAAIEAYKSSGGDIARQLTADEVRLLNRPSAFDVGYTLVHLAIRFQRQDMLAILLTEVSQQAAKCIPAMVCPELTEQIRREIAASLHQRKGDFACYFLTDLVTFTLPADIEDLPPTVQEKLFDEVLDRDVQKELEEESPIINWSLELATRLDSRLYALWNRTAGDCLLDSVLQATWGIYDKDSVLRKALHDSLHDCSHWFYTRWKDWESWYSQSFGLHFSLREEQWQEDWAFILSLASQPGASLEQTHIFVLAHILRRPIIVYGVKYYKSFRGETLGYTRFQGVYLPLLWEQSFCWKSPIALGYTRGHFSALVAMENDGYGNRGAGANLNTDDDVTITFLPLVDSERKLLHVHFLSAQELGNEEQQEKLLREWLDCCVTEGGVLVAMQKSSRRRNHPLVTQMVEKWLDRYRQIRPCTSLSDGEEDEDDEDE
In short: as §1

YOD1 = biological target: T5, YOD1 (UniProt Q5VVQ6)
T5 sequence (whole entry): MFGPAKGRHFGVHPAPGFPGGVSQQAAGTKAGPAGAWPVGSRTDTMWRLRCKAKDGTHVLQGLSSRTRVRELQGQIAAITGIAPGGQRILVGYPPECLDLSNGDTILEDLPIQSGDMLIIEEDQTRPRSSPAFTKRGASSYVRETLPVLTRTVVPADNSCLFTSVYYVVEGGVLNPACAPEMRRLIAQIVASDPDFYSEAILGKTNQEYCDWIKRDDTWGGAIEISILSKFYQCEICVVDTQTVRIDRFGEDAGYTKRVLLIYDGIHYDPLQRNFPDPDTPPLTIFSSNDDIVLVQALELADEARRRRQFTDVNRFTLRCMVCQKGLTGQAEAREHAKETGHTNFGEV
In short: as §1

Measured: log2 ratio of Biotin-Ahx-Ub-VS probe labelling

Sequence of UniProt P51784 (P51784 whole entry): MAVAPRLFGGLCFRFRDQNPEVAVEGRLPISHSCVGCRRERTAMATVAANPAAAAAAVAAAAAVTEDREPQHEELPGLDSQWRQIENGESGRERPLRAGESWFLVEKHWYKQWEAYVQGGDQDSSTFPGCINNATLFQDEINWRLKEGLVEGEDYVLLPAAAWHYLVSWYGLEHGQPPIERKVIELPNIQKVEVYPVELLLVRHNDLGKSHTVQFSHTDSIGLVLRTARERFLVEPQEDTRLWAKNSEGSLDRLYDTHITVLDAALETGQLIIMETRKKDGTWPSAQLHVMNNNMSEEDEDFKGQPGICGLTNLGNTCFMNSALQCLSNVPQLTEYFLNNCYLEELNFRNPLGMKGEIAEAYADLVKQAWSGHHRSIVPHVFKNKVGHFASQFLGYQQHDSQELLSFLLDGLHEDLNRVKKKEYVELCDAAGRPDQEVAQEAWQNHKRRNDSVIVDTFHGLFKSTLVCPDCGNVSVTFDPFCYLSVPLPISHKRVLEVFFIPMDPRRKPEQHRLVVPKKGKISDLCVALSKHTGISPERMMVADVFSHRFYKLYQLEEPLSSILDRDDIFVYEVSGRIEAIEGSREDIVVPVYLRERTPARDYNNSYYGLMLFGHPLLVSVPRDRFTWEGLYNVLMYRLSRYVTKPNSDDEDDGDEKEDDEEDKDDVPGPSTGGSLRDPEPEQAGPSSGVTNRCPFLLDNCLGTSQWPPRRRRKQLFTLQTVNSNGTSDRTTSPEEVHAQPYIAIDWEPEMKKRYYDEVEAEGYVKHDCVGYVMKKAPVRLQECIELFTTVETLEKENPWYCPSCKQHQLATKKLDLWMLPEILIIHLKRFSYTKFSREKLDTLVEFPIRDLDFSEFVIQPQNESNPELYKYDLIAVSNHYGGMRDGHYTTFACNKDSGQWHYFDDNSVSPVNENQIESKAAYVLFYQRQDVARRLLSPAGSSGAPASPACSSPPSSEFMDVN
Sequence of UniProt O00507 (O00507 whole entry): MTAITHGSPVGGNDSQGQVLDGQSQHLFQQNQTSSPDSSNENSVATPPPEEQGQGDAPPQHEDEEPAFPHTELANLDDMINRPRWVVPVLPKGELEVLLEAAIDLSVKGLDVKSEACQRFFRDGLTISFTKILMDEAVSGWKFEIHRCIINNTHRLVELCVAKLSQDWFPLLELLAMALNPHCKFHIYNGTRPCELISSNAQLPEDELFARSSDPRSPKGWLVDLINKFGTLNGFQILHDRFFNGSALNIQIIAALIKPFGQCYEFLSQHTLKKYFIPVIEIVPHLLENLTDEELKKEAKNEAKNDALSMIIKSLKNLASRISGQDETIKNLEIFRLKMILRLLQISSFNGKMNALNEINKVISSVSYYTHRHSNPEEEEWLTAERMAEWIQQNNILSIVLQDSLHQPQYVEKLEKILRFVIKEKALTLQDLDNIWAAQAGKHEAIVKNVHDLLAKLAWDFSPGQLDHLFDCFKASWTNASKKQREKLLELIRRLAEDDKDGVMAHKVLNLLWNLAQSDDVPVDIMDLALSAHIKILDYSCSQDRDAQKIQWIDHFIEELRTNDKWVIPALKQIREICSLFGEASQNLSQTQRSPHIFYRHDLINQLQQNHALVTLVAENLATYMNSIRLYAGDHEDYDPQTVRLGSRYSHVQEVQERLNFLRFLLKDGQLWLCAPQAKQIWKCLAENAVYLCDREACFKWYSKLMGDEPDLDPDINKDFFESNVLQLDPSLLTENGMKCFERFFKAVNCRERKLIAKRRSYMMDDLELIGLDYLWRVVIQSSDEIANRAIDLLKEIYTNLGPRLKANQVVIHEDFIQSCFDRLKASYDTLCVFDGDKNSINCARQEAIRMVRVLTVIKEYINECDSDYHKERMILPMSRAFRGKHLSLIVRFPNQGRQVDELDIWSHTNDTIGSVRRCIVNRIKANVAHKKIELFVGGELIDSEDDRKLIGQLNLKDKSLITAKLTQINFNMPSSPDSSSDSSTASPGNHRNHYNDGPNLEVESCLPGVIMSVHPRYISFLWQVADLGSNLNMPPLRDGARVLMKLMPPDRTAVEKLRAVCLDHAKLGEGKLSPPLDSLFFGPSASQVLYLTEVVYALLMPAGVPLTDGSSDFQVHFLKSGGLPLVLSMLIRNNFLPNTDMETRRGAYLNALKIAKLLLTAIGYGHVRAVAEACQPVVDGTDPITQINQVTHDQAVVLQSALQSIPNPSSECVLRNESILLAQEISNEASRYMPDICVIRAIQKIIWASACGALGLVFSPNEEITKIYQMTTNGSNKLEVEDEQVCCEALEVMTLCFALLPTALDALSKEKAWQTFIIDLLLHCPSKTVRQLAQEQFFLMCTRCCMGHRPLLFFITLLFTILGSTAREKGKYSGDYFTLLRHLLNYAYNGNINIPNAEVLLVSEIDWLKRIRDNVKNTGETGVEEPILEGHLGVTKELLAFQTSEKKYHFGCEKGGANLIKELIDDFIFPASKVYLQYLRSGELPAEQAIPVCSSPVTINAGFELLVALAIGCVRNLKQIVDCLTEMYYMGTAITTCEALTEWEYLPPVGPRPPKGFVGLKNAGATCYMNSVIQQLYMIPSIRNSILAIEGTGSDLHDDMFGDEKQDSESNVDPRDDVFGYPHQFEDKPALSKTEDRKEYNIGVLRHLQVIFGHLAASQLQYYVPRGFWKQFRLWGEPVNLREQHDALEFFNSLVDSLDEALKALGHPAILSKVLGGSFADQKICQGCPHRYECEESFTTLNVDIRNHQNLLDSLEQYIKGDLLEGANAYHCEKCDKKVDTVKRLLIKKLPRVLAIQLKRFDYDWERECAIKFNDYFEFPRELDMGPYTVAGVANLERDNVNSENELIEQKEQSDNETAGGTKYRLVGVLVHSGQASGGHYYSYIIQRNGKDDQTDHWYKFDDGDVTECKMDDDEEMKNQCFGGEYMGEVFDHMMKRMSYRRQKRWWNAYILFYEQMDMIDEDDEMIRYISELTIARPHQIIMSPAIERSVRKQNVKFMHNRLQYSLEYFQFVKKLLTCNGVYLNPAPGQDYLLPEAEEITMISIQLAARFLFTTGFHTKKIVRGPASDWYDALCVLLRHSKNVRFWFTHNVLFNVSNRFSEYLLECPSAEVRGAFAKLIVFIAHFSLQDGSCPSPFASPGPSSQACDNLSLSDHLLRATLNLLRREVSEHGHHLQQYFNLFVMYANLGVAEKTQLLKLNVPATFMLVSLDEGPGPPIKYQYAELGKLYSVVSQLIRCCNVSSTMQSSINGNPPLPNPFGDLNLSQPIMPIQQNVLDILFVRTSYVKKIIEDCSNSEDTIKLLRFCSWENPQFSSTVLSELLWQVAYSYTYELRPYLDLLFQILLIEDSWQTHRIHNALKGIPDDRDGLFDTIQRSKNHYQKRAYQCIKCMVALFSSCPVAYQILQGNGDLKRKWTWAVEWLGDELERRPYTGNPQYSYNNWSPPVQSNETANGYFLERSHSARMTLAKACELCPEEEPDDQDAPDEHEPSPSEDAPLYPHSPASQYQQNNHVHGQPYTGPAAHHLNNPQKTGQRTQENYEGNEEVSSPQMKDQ
Sequence of UniProt O00487 (O00487 whole entry): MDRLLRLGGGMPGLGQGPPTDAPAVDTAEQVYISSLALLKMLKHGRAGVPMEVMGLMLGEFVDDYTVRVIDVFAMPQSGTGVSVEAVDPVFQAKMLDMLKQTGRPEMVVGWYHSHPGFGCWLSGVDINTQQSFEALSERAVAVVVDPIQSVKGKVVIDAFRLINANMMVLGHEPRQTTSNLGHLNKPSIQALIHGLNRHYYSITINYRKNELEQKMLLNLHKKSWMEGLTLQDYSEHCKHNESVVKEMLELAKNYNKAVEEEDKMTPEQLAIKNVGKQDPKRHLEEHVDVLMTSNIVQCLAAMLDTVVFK

CC(C)n1nccc1NC(=O)CCl
active: UniProt Q8TE49 -1.34
inactive: USP9X -0.225 | UniProt O00487 -0.188 | UniProt O00507 -0.0553 | UniProt P51784 0.033 | UniProt Q5T2D3 -0.201 | UniProt Q9P2H5 -0.152 | UniProt Q9UGI0 -0.9 | YOD1 0.0661
